Molecules are shown by their SMILES. “And” between values parts separate entries of the source, which are not always exact repeats. Equal entries are not always repeated. Records with an inconclusive call do not appear. A structure can be active in one record and inactive in another. The source made the active and inactive calls. Calls come from the whole dose curve; as a rule, active = well fitted curve in the direction sought with a large enough effect in the repeat runs; inconclusive = weak or mixed curves; inactive = no such curve, though single readings can be large; an effect the other way counts as inactive or inconclusive.

Experiment [1] is described as follows: A CellTox Green Cytotoxicity Assay to monitor cytotoxicity in HepG2 cells - 0 hour (AID 1224882). Note: nearly all actives have a fitted effect of over 35% in size. Note: potency is the fitted concentration of half-maximal effect. The method, boiled down:
(§1)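 Continuous culture of HepG2 cells with a membrane-impermeant DNA dye; rising fluorescence marks dead cells. Compound exposure lasted up to 40 h at 37 C, with reads every 8 h from 0 h.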

The nature of experiment [2]: A CellTox Green Cytotoxicity Assay to monitor cytotoxicity in HepG2 cells - 32 hour (AID 1224883). Note: nearly all actives have a fitted effect of over 50% in size. Note: potency is the fitted concentration of half-maximal effect. The gist of the method: as §1
A short description of experiment [3]: A CellTox Green Cytotoxicity Assay to monitor cytotoxicity in HEK293 cells - 8 hour (AID 1224884). Note: nearly all actives have a fitted effect of over 35% in size. Note: potency is the fitted concentration of half-maximal effect. The gist of the method:
(§2)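 Each value comes from one timepoint of a single continuous run in which HEK293 cells with CellTox Green were exposed to compound for up to 40 h at 37 C, dye fluorescence rising with cell death.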

A short description of experiment [4]: qHTS RealTime-Glo MT Cell Viability Assay in HepG2 cells - 16 hour (AID 1224885). Note: nearly all actives have a fitted effect of over 50% in size. Note: potency is the fitted concentration of half-maximal effect. The method, boiled down:
(§3)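 Cells + NanoLuc/prosubstrate dispensed (600 cells/well) → 5 h at 37 C/5% CO2 → compounds in DMSO transferred → 40 h incubation at 37 C, luminescence read at 0, 8, 16, 24, 32, 40 h.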
(In qHTS, concentration-response curves come from the screen itself.)

The nature of experiment [5]: qHTS RealTime-Glo MT Cell Viability Assay in HEK293 cells - 24 hour (AID 1224886). Note: nearly all actives have a fitted effect of over 50% in size. Note: potency is the fitted concentration of half-maximal effect. The method, boiled down:
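Tox21 10K qHTS, HEK293, 600 cells/well, RealTime-Glo reagent co-dispensed with cells; 5 h preincubation, compound by pintool, 37 C, luminescence at 0–40 h.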

Experiment [6] in a line: A CellTox Green Cytotoxicity Assay to monitor cytotoxicity in HEK293 cells - 16 hour (AID 1224888). Note: nearly all actives have a fitted effect of over 35% in size. The method, boiled down:
as §2

A short description of experiment [7]: A CellTox Green Cytotoxicity Assay to monitor cytotoxicity in HepG2 cells - 8 hour (AID 1224890). Note: nearly all actives have a fitted effect of over 45% in size. Note: potency is the fitted concentration of half-maximal effect. The gist of the method:
as §1

The nature of experiment [8]: qHTS assay to identify small molecule antagonists of the estrogen receptor alpha (ER-alpha) signaling pathway using the BG1 cell line in the presence of 0.1 nM 17-beta-estradiol - cell viability counter screen (AID 1259241). Note: nearly all actives have a fitted effect of over 40% in size. Note: potency is the fitted concentration of half-maximal effect. The gist of the method:
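Estradiol-stimulated (0.1 nM) VM7Luc4E2 cells exposed to compounds 22 hr; viability measured by fluorescence of cleaved CellTiter-Fluor substrate after 30 min.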

The nature of experiment [9]: qHTS RealTime-Glo MT Cell Viability Assay in HepG2 cells - 0 hour (AID 1224889). Note: nearly all actives have a fitted effect of over 50% in size. The gist of the method: as §3
Experiment [10] can be described thus: qHTS RealTime-Glo MT Cell Viability Assay in HEK293 cells - 8 hour (AID 1224887). The method, boiled down: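 qHTS format; HEK293 cells with NanoLuc/prosubstrate reagent, 37 C/5% CO2 for 5 h pre-dosing; compounds 23 nL in DMSO; luminescence at each time point reflects viable cells.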

Consider `CNC[C@H](O)c1ccc(O)c(O)c1`, for which the Potency entry in experiment [1], in experiment [2], in experiment [3], in experiment [4], in [5] and in experiment [6] was “inactive” in each case. For the same compound, the Potency result in experiment [7] and in experiment [8] was “inactive” in each case.
Consider `CCCCCCC(C)O` (centres undefined), for which the Potency entry in experiment [1], in experiment [2], in experiment [3], in experiment [4], in [5] and in [6] was “inactive” throughout. The Potency result in experiment [9], in experiment [7] and in experiment [8] was “inactive” throughout.
Consider `C[N+](C)(C)CCO`, for which the Potency entry in [1], in [2], in experiment [3], in [4], in [5] and in experiment [6] was “inactive” each time. The Potency result in experiment [9], in experiment [7] and in experiment [8] was “inactive” throughout.
Consider `CCC/C=C/C=O`, for which the Potency result in experiment [1], in [2], in [3], in experiment [4], in experiment [5] and in experiment [10] was “inactive” throughout. The Potency entry in experiment [6], in experiment [7] and in [8] was “inactive” throughout.
Consider `C=C[C@H]1CN2CC[C@H]1C[C@@H]2[C@@H](O)c1ccnc2ccc(OC)cc12`, for which the Potency result in experiment [1], in [2], in [3], in [4], in experiment [6] and in experiment [9] was “inactive” in each case. The Potency entry in experiment [7] and in experiment [8] was “inactive” in each case. The Potency in experiment [5] is 48.2 µM (active).
`O=C(CCCN1CCC(O)(c2ccc(Cl)cc2)CC1)c1ccc(F)cc1`: the Potency result in experiment [1], in [3] and in [8] was “inactive” throughout. Further, the Potency in [2] is 21.9 µM (active); in experiment [4], 49 µM (active) and inactive; in experiment [5], 13.8 µM (active) and 8.49 µM (active); in experiment [7], 49 µM (active) and inactive.
Take `Nc1ccc(N)c(Cl)c1`: the Potency result in experiment [1] is “inactive and 38.9 µM (active)”; in experiment [2], “inactive and 43.6 µM (active)”; in experiment [3], “inactive and 27.5 µM (active)”; in [4] it was “inactive and 43.6 µM (active)”; in experiment [7], “inactive and 38.9 µM (active)”. In addition, the Potency result in experiment [5] and in experiment [8] was “inactive” in each case.
For the compound `NCCS(=O)(=O)O`, the Potency entry in [1], in [2], in experiment [4], in experiment [5], in experiment [10] and in experiment [6] was “inactive” throughout. Besides, the Potency entry in [9], in [7] and in experiment [8] was “inactive” in each case.
In the case of `Cc1cccc(Nc2ccccc2C(=O)O)c1C`, the Potency entry in experiment [1], in experiment [2], in [3], in experiment [4], in experiment [5] and in experiment [10] was “inactive” in each case. The Potency entry in [6], in experiment [7] and in experiment [8] was “inactive” in each case.
As for `Nc1ccc2c(O)cc(S(=O)(=O)O)cc2c1`, the Potency entry in experiment [1], in experiment [2], in [3], in [4], in experiment [10] and in [6] was “inactive” throughout. The Potency result in experiment [9] and in [7] was “inactive” in each case. In addition, in experiment [8], the Potency was 61.1 µM (active).
Regarding `CC(=O)Oc1ccc(C(c2ccc(OC(C)=O)cc2)c2ccccn2)cc1`, the Potency entry in experiment [1], in [2], in [3], in [4], in [5] and in experiment [6] was “inactive” each time. The Potency entry in [9] and in experiment [7] was “inactive” each time. Besides, in [8], the Potency is 0.75 µM (active).
Regarding `Cc1ccc(C(C)(C)C)c(O)c1`, the Potency entry in [1], in [4], in experiment [5] and in [8] was “inactive” throughout. Also, the Potency in experiment [2] is 38.9 µM (active); in experiment [3] it was 18.9 µM (active) and inactive; in experiment [7] it was “inactive and 43.6 µM (active)”.
In the case of `CC(C)[C@@H]1CC[C@@H](C)CC1=O`, the Potency entry in experiment [1], in [2], in [3], in experiment [4], in experiment [5] and in experiment [6] was “inactive” each time. Also, the Potency entry in experiment [7] and in [8] was “inactive” throughout.
For the compound `CN(Cc1cnc2nc(N)nc(N)c2n1)c1ccc(C(=O)N[C@@H](CCC(=O)O)C(=O)O)cc1`, the Potency entry in experiment [1], in [2], in experiment [3], in experiment [4], in experiment [6] and in experiment [9] was “inactive” each time. In addition, the Potency entry in experiment [7] and in experiment [8] was “inactive” throughout.
Turning to `CN(C)C`, the Potency entry in experiment [1], in experiment [2], in experiment [3], in [4], in [5] and in experiment [6] was “inactive” each time. For the same compound, the Potency entry in [9], in [7] and in [8] was “inactive” each time.
Take `[O-]/[N+](=N\O)c1ccccc1`: the Potency result in experiment [1], in experiment [2], in experiment [3], in experiment [4], in [5] and in experiment [6] was “inactive” throughout. The Potency entry in [9], in [7] and in [8] was “inactive” in each case.
In the case of `CCOC(=O)C(C)Oc1ccc(Oc2cnc3cc(Cl)ccc3n2)cc1` (centres undefined), the Potency entry in [1], in [2], in experiment [3], in experiment [4], in experiment [6] and in [9] was “inactive” each time. The Potency entry in [7] and in [8] was “inactive” in each case. Moreover, the Potency in [5] was 22.4 µM (active) and 36.4 µM (active).
As to `CC(C)(Oc1ccc(Cl)cc1)C(=O)O`, the Potency result in experiment [1], in experiment [2], in [3], in [4], in experiment [5] and in [6] was “inactive” in each case. In addition, the Potency entry in experiment [7] and in experiment [8] was “inactive” in each case.
Turning to `COc1cc([C@H]2Oc3cc([C@H]4Oc5cc(O)cc(O)c5C(=O)[C@@H]4O)ccc3O[C@@H]2CO)ccc1O`, the Potency result in experiment [1] was “inactive and 21.3 µM (active)”; in experiment [2] it was “inactive and 21.3 µM (active)”; in experiment [3], “inactive and 16.9 µM (active)”; in experiment [7], “inactive and 23.9 µM (active)”. For the same compound, the Potency entry in experiment [4], in experiment [5], in experiment [10], in [9] and in experiment [8] was “inactive” each time.
As for `Oc1ccc(C(c2ccc(O)cc2)C(Cl)(Cl)Cl)cc1`, the Potency entry in [1], in [2], in experiment [3], in experiment [4], in [6] and in [9] was “inactive” each time. For the same compound, the Potency entry in experiment [7] and in [8] was “inactive” each time.
`CCO[Si](CCCNC(N)=O)(OCC)OCC`: the Potency entry in experiment [1], in experiment [2], in [3], in experiment [4], in [5] and in [6] was “inactive” throughout. Moreover, the Potency entry in experiment [7] and in experiment [8] was “inactive” throughout.
Regarding `CC(=O)[C@H]1CC[C@H]2[C@@H]3CC=C4C[C@@H](O)CC[C@]4(C)[C@H]3CC[C@]12C`, the Potency entry in experiment [1], in [2], in experiment [3], in [4], in experiment [5] and in [6] was “inactive” each time. Besides, the Potency result in [9], in experiment [7] and in experiment [8] was “inactive” throughout.
In the case of `CC1(C)NC(=O)N(c2ccc([N+](=O)[O-])c(C(F)(F)F)c2)C1=O`, the Potency result in [1], in experiment [2], in [3], in experiment [4], in experiment [6] and in experiment [9] was “inactive” in each case. The Potency result in experiment [7] and in [8] was “inactive” in each case. The Potency in experiment [5] is 24.5 µM (active) and inactive.
For the compound `C=CN1CCCC1=O`, the Potency result in experiment [1], in experiment [2], in [3], in experiment [4], in experiment [5] and in experiment [10] was “inactive” throughout. Further, the Potency result in experiment [6], in [7] and in experiment [8] was “inactive” each time.

The record behind these values is PubChem BioAssay (Tox21).
